Data as given in PubChem BioAssay (EPA / NIEHS).
Active and inactive are the calls of the source. How the source made its calls: active means hit-call score of the fitted dose curve at least 0.9, where 1 is the maximum; inactive means score below 0.9.

Experiments:
[1] = ATG_CRE_CIS: Attagene CIS-FACTORIAL HepG2 Assay for human cAMP Responsive Element (CRE) binding protein 3 (AID 2282926); conditions: HepG2 CRE cis-reporter, Attagene multiplexed mRNA; actives raise or lower the signal
Summary of the method: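 Readout: fluorescently labelled reporter transcripts resolved by capillary electrophoresis after RT-PCR, taken 24 h post-dosing in transfected HepG2. Endogenous transcription factor activity drives each cis-element reporter; gain or loss of signal fitted relative to DMSO control.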

[2] = target: CCAAT/enhancer-binding protein beta (Homo sapiens) (UniProt P17676); assay: ATG_C_EBP_CIS: Attagene CIS-FACTORIAL HepG2 Assay for human CCAAT/Enhancer Binding Protein (C/EBP) beta (AID 2282927); conditions: HepG2 Attagene cis-factorial transcription factor reporter; actives raise or lower the signal
Summary of the method: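 Chemical-treated HepG2 cells (24 h) bearing cis-regulated reporter constructs were processed for total RNA, then reverse transcription, PCR amplification, fluorescent primer extension and fragment analysis; gain- and loss-of-signal were fitted against DMSO.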

[3] = ATG_CMV_CIS: Attagene CIS-FACTORIAL HepG2 Assay for human CMV (Internal Marker) (AID 2282928); conditions: HepG2 CMV promoter reporter, transcription factor profiling; actives raise or lower the signal;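 further: endpoint acts as a background internal control marker rather than a target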
Summary of the method: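 24 h chemical treatment, HepG2 with transient multi-reporter transfection; RNA → oligo(dT) RT → PCR → 6-FAM extension → HpaI digest → CE fluorescence. Bidirectional fit, DMSO negative control.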

[4] = ATG_DR4_LXR_CIS: Attagene CIS-FACTORIAL HepG2 Assay for human Liver X Receptor (LXR), DR4 submotif (AID 2282929); conditions: HepG2 Attagene DR4 cis-reporter, mRNA transcription; actives raise or lower the signal
Summary of the method: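 DR4 cis-reporter in HepG2, 24 h exposure. Detection: RT-PCR, 6-FAM labelling, CE fragment analysis. Endpoint fitted bidirectionally, DMSO = baseline.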

[5] = target: Aryl hydrocarbon receptor (Homo sapiens) (UniProt P35869); assay: ATG_Ahr_CIS: Attagene CIS-FACTORIAL HepG2 Assay for human Aryl Hydrocarbon Receptor (Ahr) (AID 2282930); conditions: HepG2 AhR cis-factorial reporter transcription; actives raise or lower the signal
Summary of the method: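 Following 24 h of chemical dosing, transfected HepG2 liver cells with cis-driven reporter units were lysed for RNA; reporter mRNA was quantified via RT-PCR and capillary electrophoresis, and responses fitted bidirectionally from DMSO.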

[6] = ATG_AP_2_CIS: Attagene CIS-FACTORIAL HepG2 Assay for human Activator Protein 2 (AP-2) (AID 2282932); conditions: HepG2 AP-2 cis-reporter, Attagene transcription factor profiling; actives raise or lower the signal
Summary of the method: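 Cells (HepG2) transfected with promoter-driven reporter constructs, treated 24 h. Total RNA reverse-transcribed, reporter cDNA PCR-amplified, FAM-labelled by primer extension, digested, resolved by capillary electrophoresis. Activity fitted both directions versus DMSO.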

[7] = ATG_BRE_CIS: Attagene CIS-FACTORIAL HepG2 Assay for human Bone Morphogenetic Protein (BMP) Response Element (BRE) (AID 2282933); conditions: HepG2 BMP response element reporter, Attagene transcription factor profiling; actives raise or lower the signal
Summary of the method: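 Endogenous transcription factor activity at a BMP response element was monitored in transfected HepG2 cells 24 h after dosing. Fluorescent RT-PCR products were resolved by capillary electrophoresis, and activity was fitted in both directions versus DMSO.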

[8] = target: Transcription factor E2F1 (Homo sapiens) (UniProt Q01094); assay: ATG_E2F_CIS: Attagene CIS-FACTORIAL HepG2 Assay for human E2F Transcription Factor 1 (AID 2282935); conditions: HepG2 Attagene cis-reporter, E2F reporter RNA transcripts; actives raise or lower the signal
Summary of the method: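 First, HepG2 cells were transfected with reporter transcription units. Next, they were dosed for 24 h. Then RNA was isolated, converted to cDNA, PCR-amplified, FAM-labeled, HpaI-digested and analyzed by capillary electrophoresis.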

[9] = ATG_E_Box_CIS: Attagene CIS-FACTORIAL HepG2 Assay for human Enhancer Box (E-box) (AID 2282936); conditions: HepG2 E-box cis-reporter transcription, actives raise or lower the signal
Summary of the method: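 Endogenous transcription factor activity was sensed in human HepG2 liver cells through transfected cis-promoter reporter units. After 24 h of dosing, total RNA was reverse-transcribed and reporter cDNA resolved by capillary electrophoresis.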

[10] = ATG_M_61_CIS: Attagene CIS-FACTORIAL HepG2 Assay for M61 Transcription Factor (Internal Marker) (AID 2282937); conditions: HepG2 Attagene CIS-FACTORIAL M61 internal marker reporter; actives raise or lower the signal
Summary of the method: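 Background-control endpoint: HepG2 cells with cis-regulated reporter constructs, 24 h exposure, reporter mRNA detected via fluorescent primer extension and capillary electrophoresis; values from bidirectional fitting with DMSO baseline.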

[11] = ATG_EGR_CIS: Attagene CIS-FACTORIAL HepG2 Assay for human Early Growth Response 1 (EGR1) (AID 2282938); conditions: HepG2 Attagene CIS-FACTORIAL EGR reporter mRNA; actives raise or lower the signal
Summary of the method: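 Endpoint derived by bidirectional fitting versus DMSO vehicle. Method: cis-promoter reporter units transfected into HepG2, 24 h dosing, RNA isolation, RT-PCR with 6-FAM primer extension and HpaI digestion, then capillary electrophoresis fluorescence detection.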

[12] = ATG_M_19_CIS: Attagene CIS-FACTORIAL HepG2 Assay for M19 Transcription Factor (Internal Marker) (AID 2282939); conditions: HepG2 Attagene CIS-FACTORIAL M19 internal marker reporter; actives raise or lower the signal
Summary of the method: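 Background-control endpoint from a multiplexed HepG2 reporter panel. Cells carrying cis-regulated reporter constructs are treated 24 h, then reporter transcripts are amplified, fluorescently labelled and sized by capillary electrophoresis. DMSO defines baseline.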

[13] = ATG_ERE_CIS: Attagene CIS-FACTORIAL HepG2 Assay for Estrogen Response Element (ERE) (AID 2282940); conditions: HepG2 ERE cis-reporter, Attagene RNA transcript; actives raise or lower the signal
Summary of the method: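 Cells used were human hepatoma HepG2, transfected with multiple reporter transcription units under cis-regulatory promoters. Reporter mRNA, read 24 h post-dosing via fluorescent RT-PCR products on capillary electrophoresis, was fitted bidirectionally relative to DMSO.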

[14] = ATG_Ets_CIS: Attagene CIS-FACTORIAL HepG2 Assay for human Erythroblast Transformation Specific (ETS) (AID 2282941); conditions: HepG2 ETS cis-reporter transcription, actives raise or lower the signal
Summary of the method: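 Cis-regulated reporter mRNA induction in HepG2 (transient transfection), 24 h exposure, RT-PCR plus capillary electrophoresis detection; DMSO serves as negative control and baseline.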

[15] = target: Hepatocyte nuclear factor 3-beta (Homo sapiens) (UniProt Q9Y261); assay: ATG_FoxA2_CIS: Attagene CIS-FACTORIAL HepG2 Assay for human Forkhead box A2 (FOXA2) (AID 2282942); conditions: HepG2 cis-reporter transcription factor activity, 24 h; actives raise or lower the signal
Summary of the method: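 Measured: reporter mRNA induction or loss in HepG2 transiently carrying multiple cis-regulated reporter units, 24 h after dosing. Quantified by RT-PCR plus capillary electrophoresis, normalised to DMSO.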

[16] = ATG_GATA_CIS: Attagene CIS-FACTORIAL HepG2 Assay for human GATA Binding Protein (AID 2282944); conditions: HepG2 GATA cis-element reporter, Attagene multiplex mRNA; actives raise or lower the signal
Summary of the method: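 Endogenous transcription factor activity was captured through cis-promoter-driven reporters in transfected HepG2 cells. After 24 h exposure, reporter transcripts were quantified by RT-PCR with fluorescent capillary electrophoresis, and responses fitted both directions against DMSO.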

[17] = ATG_GLI_CIS: Attagene CIS-FACTORIAL HepG2 Assay for human Zinc Finger Protein GLI1 (AID 2282945); conditions: HepG2, Attagene cis-factorial reporter mRNA, GLI element; actives raise or lower the signal
Summary of the method: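 HepG2 cells transiently transfected with cis-promoter multiplexed reporter units report endogenous transcription factor activity. After 24 h chemical exposure, reporter mRNA was quantified by RT-PCR, 6-FAM labelling, HpaI digestion and capillary electrophoresis, with bidirectional fitting against DMSO.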

[18] = ATG_AP_1_CIS: Attagene CIS-FACTORIAL HepG2 Assay for human Activator Protein 1 (AP-1) (AID 2282931); conditions: HepG2 Attagene cis-factorial AP-1 reporter mRNA; actives raise or lower the signal
Summary of the method: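 Cis-regulated reporter units transiently expressed in HepG2 report endogenous transcription-factor activity. Signal: reporter mRNA at 24 h, via RT-PCR and fluorescent capillary electrophoresis. Endpoint derived by bidirectional fitting, DMSO as negative control.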

[19] = ATG_FoxO_CIS: Attagene CIS-FACTORIAL HepG2 Assay for human Forkhead box O (FoxO) (AID 2282943); conditions: HepG2 Attagene cis-reporter, FoxO element, mRNA; actives raise or lower the signal
Summary of the method: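 24 h chemical exposure, HepG2 with transient cis-MRTU transfection. RNA extraction, oligo(dT) RT, reporter-specific PCR, primer-extension labelling, HpaI digestion, CE fragment analysis; bidirectional fit, DMSO baseline.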

Chain of Hepatocyte nuclear factor 3-beta (Homo sapiens) (Q9Y261 whole entry, looked up): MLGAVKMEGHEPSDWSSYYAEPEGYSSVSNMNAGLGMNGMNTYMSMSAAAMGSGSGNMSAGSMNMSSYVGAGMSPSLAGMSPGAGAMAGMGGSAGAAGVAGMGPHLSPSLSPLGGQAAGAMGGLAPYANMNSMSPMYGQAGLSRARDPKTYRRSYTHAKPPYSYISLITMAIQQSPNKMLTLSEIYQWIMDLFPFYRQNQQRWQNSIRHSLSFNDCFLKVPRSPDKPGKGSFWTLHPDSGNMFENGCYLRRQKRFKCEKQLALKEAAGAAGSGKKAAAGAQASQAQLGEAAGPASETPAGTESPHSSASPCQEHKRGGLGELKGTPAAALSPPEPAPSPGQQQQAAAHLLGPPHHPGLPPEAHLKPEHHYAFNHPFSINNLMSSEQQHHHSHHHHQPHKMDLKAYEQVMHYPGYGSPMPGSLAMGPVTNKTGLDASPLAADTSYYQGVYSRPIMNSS
Chain of Transcription factor E2F1 (Homo sapiens) (Q01094 whole entry, looked up): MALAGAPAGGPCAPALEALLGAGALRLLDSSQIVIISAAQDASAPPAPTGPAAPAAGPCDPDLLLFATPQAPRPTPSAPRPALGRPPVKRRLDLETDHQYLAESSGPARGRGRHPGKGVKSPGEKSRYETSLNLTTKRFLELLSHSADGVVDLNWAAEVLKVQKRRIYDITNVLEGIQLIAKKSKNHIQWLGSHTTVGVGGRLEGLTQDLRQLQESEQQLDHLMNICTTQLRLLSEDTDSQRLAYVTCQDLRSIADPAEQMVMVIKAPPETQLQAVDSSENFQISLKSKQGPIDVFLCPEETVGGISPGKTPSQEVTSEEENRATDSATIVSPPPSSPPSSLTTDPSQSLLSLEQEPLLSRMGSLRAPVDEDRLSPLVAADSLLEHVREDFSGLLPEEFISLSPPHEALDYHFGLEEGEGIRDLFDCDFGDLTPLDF
Chain of Aryl hydrocarbon receptor (Homo sapiens) (P35869 whole entry, looked up): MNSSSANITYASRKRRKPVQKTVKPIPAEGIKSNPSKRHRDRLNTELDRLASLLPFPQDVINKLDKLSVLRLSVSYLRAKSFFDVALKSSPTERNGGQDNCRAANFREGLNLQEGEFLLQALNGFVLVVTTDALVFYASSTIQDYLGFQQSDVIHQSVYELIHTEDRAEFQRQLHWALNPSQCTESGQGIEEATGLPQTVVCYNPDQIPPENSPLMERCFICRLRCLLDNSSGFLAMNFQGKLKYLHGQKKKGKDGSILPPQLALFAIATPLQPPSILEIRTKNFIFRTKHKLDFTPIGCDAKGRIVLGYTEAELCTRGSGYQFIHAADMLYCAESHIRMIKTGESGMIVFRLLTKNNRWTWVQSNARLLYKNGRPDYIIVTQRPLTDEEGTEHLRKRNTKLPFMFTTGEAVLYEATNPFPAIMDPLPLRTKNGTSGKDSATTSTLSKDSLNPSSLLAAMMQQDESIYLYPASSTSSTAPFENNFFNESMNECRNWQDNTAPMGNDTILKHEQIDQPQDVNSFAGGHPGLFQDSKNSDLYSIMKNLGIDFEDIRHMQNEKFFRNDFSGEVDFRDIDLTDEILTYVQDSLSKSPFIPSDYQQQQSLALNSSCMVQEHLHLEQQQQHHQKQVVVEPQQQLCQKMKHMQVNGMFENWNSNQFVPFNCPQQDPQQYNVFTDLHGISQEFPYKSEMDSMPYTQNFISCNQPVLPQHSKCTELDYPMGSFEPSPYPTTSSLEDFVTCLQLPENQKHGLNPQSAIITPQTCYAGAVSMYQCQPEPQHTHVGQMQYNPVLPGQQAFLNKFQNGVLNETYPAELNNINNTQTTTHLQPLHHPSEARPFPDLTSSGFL
Chain of CCAAT/enhancer-binding protein beta (Homo sapiens) (P17676 whole entry, looked up, the tested form may be a part): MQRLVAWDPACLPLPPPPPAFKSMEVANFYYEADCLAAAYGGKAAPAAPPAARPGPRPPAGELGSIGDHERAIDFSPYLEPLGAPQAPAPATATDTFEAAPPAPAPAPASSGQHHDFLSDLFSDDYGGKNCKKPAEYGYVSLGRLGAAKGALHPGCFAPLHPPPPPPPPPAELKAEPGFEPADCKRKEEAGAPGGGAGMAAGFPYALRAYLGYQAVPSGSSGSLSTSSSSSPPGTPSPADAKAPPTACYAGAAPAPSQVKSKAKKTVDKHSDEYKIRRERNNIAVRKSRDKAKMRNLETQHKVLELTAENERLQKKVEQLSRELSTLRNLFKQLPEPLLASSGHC

NCCOCCO
outcome [1]: inactive
outcome [2]: inactive
outcome [3]: inactive
outcome [4]: inactive
outcome [5]: inactive
outcome [6]: inactive
outcome [7]: inactive
outcome [8]: inactive
outcome [9]: inactive
outcome [10]: inactive
outcome [11]: inactive
outcome [12]: inactive
outcome [13]: inactive
outcome [14]: inactive
outcome [15]: inactive
outcome [16]: inactive
outcome [17]: inactive

O=C(O)c1cn(C2CC2)c2cc(N3CCNCC3)c(F)cc2c1=O
outcome [1]: inactive
outcome [2]: inactive
outcome [3]: inactive
outcome [4]: inactive
outcome [5]: inactive
outcome [18]: inactive
outcome [8]: inactive
outcome [9]: inactive
outcome [10]: inactive
outcome [11]: inactive
outcome [12]: inactive
outcome [13]: inactive
outcome [14]: inactive
outcome [15]: inactive
outcome [19]: inactive
outcome [16]: inactive
outcome [17]: inactive

CC(C)=CCCC(C)=CCCC(C)=CCO
outcome [1]: inactive
outcome [2]: inactive
outcome [3]: inactive
outcome [4]: inactive
outcome [5]: inactive
outcome [18]: inactive
outcome [7]: inactive
outcome [8]: inactive
outcome [9]: inactive
outcome [10]: inactive
outcome [11]: inactive
outcome [12]: inactive
outcome [14]: inactive
outcome [15]: inactive
outcome [19]: inactive
outcome [16]: inactive
outcome [17]: inactive

C=C(C)[C@@H]1CC[C@@H](C)C[C@@H]1O
outcome [1]: inactive
outcome [2]: inactive
outcome [3]: inactive
outcome [4]: inactive
outcome [5]: inactive
outcome [18]: inactive
outcome [7]: inactive
outcome [8]: inactive
outcome [9]: inactive
outcome [10]: inactive
outcome [11]: inactive
outcome [12]: inactive
outcome [14]: inactive
outcome [15]: inactive
outcome [19]: inactive
outcome [16]: inactive
outcome [17]: inactive

CCC(C)CCCC(C)(C)O (stereo unspecified)
outcome [1]: inactive
outcome [2]: inactive
outcome [3]: inactive
outcome [4]: inactive
outcome [5]: inactive
outcome [6]: inactive
outcome [7]: inactive
outcome [8]: inactive
outcome [9]: inactive
outcome [10]: inactive
outcome [11]: inactive
outcome [12]: inactive
outcome [14]: inactive
outcome [15]: inactive
outcome [16]: inactive
outcome [17]: inactive

CC(C)(C)c1n[nH]c(=S)n(N)c1=O
outcome [1]: inactive
outcome [2]: inactive
outcome [3]: inactive
outcome [4]: inactive
AC50 [5]: 23.9 µM (active)
outcome [6]: inactive
outcome [7]: inactive
outcome [8]: inactive
outcome [9]: inactive
outcome [10]: inactive
outcome [11]: inactive
outcome [12]: inactive
outcome [13]: inactive
outcome [14]: inactive
outcome [15]: inactive
outcome [19]: inactive
outcome [16]: inactive
outcome [17]: inactive

CC1(C)OC[C@@H]2O[C@@]3(C(=O)O)OC(C)(C)O[C@H]3[C@@H]2O1
outcome [1]: inactive
outcome [2]: inactive
outcome [3]: inactive
outcome [4]: inactive
outcome [5]: inactive
outcome [6]: inactive
outcome [7]: inactive
outcome [8]: inactive
outcome [9]: inactive
outcome [10]: inactive
outcome [11]: inactive
outcome [12]: inactive
outcome [14]: inactive
outcome [15]: inactive
outcome [19]: inactive
outcome [16]: inactive
outcome [17]: inactive

C=CCOc1nc(OCC=C)nc(OCC=C)n1
outcome [1]: inactive
outcome [2]: inactive
AC50 [3]: 42.9 µM (active)
outcome [4]: inactive
outcome [5]: inactive
outcome [18]: inactive
outcome [7]: inactive
outcome [8]: inactive
outcome [9]: inactive
outcome [10]: inactive
outcome [11]: inactive
outcome [12]: inactive
outcome [14]: inactive
outcome [15]: inactive
outcome [19]: inactive
outcome [16]: inactive
outcome [17]: inactive
